Test [1] is described as follows: small molecules captured by biotinylated probe aFSTL3 – biochemical, small-molecule microarray, fluorescence 635/667, stem cell growth factor project, primary screen (AID 1064).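 Note: measures binding of the biotinylated anti-FSTL3 antibody to printed compounds.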 Conditions: higher = more signal.
The nature of test [2]: binders from COS7 lysate, DM2A8 probe, primary screen, torsin A project, cell lysate, small-molecule microarray, fluorescence 635/667 (AID 1065). Conditions: higher = more signal, COS7 lysate expressing mutant human TOR1A.
Test [3] is described as follows: small molecules captured by biotinylated probe aFGF2 – biochemical, small-molecule microarray, fluorescence 635/667, stem cell growth factor project, primary screen (AID 1067).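 Note: measures binding of biotinylated aFGF2 protein to printed compounds on slides; z-score merges feature fluorescence and signal-to-noise across triplicate slides.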 Conditions: higher = more signal.
Test [4] in a line: small molecules captured by biotinylated probe aFGF10 – biochemical, small-molecule microarray, fluorescence 635/667, stem cell growth factor project, primary screen (AID 1071).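 Note: score merges 667 nm spot intensity and signal to noise from triplicate slides.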 Conditions: higher = more signal.
Test [5] addresses Neurogenic locus notch homolog protein 2 (Homo sapiens) (UniProt Q04721). The test is described as follows: small molecules binding Notch2 protein – biochemical, small-molecule microarray, 635 nm fluorescence, stem cell growth factors, primary screen (AID 1073). Conditions: higher = more signal.
Test [6] has as its target Pro-neuregulin-1, membrane-bound isoform (Homo sapiens) (UniProt Q02297). Put plainly: small molecules binding neuregulin-1 protein – biochemical, small-molecule microarray, fluorescence 635/667, psychiatric disease protein project, primary screen (AID 1075).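 Note: score combines 667 nm spot fluorescence with signal to noise.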 Conditions: NRG1 binding, 635 nm fluorescence, higher = more signal.
Test [7] has as its system Neuregulin-1 EGF-like domain. Put plainly: small molecules binding NRG1 EGF domain – biochemical, small-molecule microarray, 635 nm fluorescence, primary screen (AID 1081).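 Note: binding of the protein to compounds printed on small-molecule microarray slides.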 Conditions: higher = more signal.
The nature of test [8]: FRG1 expression reporter modulators in myotubes – cell-based, C2C12 myotubes, firefly/Renilla luciferase, luminescence, FRG1 inhibition for FSHD, primary screen (AID 1084). Conditions: FRG1 promoter luciferase, higher = more signal, called active from +8 up or from −8 down.
The nature of test [9]: small molecules captured by biotinylated probe aFST – biochemical, small-molecule microarray, fluorescence 635/667, stem cell growth factor project, primary screen (AID 1086).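 Note: score merges 667 nm fluorescence with signal-to-noise of each printed compound spot.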 Conditions: higher = more signal.
Test [10] in a line: binders of probe aHhip on microarray, primary screen, stem cell growth factor project, biochemical, small-molecule microarray, fluorescence 635/667 (AID 1087).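 Note: score merges spot fluorescence at 667nm with spot signal to noise ratio.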 Conditions: higher = more signal.
In test [11] the test system is PRMT1 (protein arginine N-methyltransferase 1). The test is described as follows: small molecules binding arginine methyltransferase PRMT1 – biochemical, small-molecule microarray, 635 nm fluorescence, primary screen (AID 1088).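 Note: binding of Prmt1 protein to compounds spotted on small-molecule microarray slides.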 Conditions: higher = more signal.
A short description of test [12]: growth effects on S. cerevisiae YJM789 – YJM789 clinical isolate, OD600, 24 h, basal, primary screen (AID 1089).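 Note: growth of clinical yeast isolate S. cerevisiae YJM 789 seeded 1000 cells per well; test concentration not given here.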 Conditions: higher = more signal, called active from +8 up or from −8 down.
Test [13] in a line: S. pombe growth modifiers, basal conditions – strain 972, OD600, 24 h, no modulator, primary screen (AID 1090).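 Note: basal condition with compound alone and no growth modifier present; test concentration not given here.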 Conditions: S. pombe 972 growth, higher = more signal, called active from +8 up or from −8 down.
The nature of test [14]: budding yeast growth modifiers under rapamycin – strain BY4716, OD600, 96 h, primary screen (AID 1091). Note: test concentration not given here. Conditions: S. cerevisiae BY4716 + rapamycin, higher = more signal, called active from +8 up or from −8 down.
Test [15] addresses Torsin-1A-interacting protein 2 (Homo sapiens) (UniProt Q8NFQ8). Put plainly: small molecules binding lysate-expressed LULL1 – cell lysate, human LULL1 lysate, 635/667 nm fluorescence, primary screen (AID 1092).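 Note: probe is lysate of COS7 cells overexpressing human LULL1; score merges per-feature 667 nm fluorescence with signal-to-noise.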 Conditions: small-molecule microarray, hLULL1 lysate binding, 635 nm fluorescence; higher = more signal.
Test [16] is described as follows: optical density change of DRC41 E. coli – strain DRC41, OD650, 24 h, E. coli filamentation project, primary screen (AID 1093).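 Note: MC1000 strain lacking acrAB efflux and sulA so SOS filamentation is blocked; test concentration not given here.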 Conditions: E. coli DRC41 growth, higher = more signal, called active from +8 up or from −8 down.
A short description of test [17]: probe aLefty2 binding to arrayed compounds – biochemical, biotinylated probe, 635/667 nm fluorescence, primary screen (AID 1094).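 Note: score merges spot fluorescence near 667 nm with spot signal-to-noise ratio.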 Conditions: small-molecule microarray, higher = more signal.
Test [18] has as its system Noggin (protein binding on small-molecule microarray). The test is described as follows: small molecules binding Noggin protein – biochemical, 635/667 nm fluorescence, primary screen (AID 1095).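 Note: score merges 667 nm feature fluorescence with signal to noise over triplicate slides.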 Conditions: 635 nm fluorescence, higher = more signal.
In test [19] the target is Neurogenic locus notch homolog protein 3 (Homo sapiens) (UniProt Q9UM47). Put plainly: small molecules binding NOTCH3 protein – biochemical, 635/667 nm fluorescence, primary screen (AID 1096). Conditions: small-molecule microarray, 635 nm fluorescence, higher = more signal.
A short description of test [20]: probe aEGFR binding to arrayed compounds – biochemical, biotinylated probe, 635/667 nm fluorescence, primary screen (AID 1097).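 Note: probe is a biotinylated anti-EGFR antibody binding compounds printed on slides; score combines fluorescence near 667 nm and signal to noise of each spot.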 Conditions: small-molecule microarray, higher = more signal.

“And” between values parts separate entries of the source, which are not always exact repeats. Identical values can stand only once. The source made the active and inactive calls.

Sequence of Neurogenic locus notch homolog protein 2 (Homo sapiens) (Q04721 whole entry, looked up, canonical isoform): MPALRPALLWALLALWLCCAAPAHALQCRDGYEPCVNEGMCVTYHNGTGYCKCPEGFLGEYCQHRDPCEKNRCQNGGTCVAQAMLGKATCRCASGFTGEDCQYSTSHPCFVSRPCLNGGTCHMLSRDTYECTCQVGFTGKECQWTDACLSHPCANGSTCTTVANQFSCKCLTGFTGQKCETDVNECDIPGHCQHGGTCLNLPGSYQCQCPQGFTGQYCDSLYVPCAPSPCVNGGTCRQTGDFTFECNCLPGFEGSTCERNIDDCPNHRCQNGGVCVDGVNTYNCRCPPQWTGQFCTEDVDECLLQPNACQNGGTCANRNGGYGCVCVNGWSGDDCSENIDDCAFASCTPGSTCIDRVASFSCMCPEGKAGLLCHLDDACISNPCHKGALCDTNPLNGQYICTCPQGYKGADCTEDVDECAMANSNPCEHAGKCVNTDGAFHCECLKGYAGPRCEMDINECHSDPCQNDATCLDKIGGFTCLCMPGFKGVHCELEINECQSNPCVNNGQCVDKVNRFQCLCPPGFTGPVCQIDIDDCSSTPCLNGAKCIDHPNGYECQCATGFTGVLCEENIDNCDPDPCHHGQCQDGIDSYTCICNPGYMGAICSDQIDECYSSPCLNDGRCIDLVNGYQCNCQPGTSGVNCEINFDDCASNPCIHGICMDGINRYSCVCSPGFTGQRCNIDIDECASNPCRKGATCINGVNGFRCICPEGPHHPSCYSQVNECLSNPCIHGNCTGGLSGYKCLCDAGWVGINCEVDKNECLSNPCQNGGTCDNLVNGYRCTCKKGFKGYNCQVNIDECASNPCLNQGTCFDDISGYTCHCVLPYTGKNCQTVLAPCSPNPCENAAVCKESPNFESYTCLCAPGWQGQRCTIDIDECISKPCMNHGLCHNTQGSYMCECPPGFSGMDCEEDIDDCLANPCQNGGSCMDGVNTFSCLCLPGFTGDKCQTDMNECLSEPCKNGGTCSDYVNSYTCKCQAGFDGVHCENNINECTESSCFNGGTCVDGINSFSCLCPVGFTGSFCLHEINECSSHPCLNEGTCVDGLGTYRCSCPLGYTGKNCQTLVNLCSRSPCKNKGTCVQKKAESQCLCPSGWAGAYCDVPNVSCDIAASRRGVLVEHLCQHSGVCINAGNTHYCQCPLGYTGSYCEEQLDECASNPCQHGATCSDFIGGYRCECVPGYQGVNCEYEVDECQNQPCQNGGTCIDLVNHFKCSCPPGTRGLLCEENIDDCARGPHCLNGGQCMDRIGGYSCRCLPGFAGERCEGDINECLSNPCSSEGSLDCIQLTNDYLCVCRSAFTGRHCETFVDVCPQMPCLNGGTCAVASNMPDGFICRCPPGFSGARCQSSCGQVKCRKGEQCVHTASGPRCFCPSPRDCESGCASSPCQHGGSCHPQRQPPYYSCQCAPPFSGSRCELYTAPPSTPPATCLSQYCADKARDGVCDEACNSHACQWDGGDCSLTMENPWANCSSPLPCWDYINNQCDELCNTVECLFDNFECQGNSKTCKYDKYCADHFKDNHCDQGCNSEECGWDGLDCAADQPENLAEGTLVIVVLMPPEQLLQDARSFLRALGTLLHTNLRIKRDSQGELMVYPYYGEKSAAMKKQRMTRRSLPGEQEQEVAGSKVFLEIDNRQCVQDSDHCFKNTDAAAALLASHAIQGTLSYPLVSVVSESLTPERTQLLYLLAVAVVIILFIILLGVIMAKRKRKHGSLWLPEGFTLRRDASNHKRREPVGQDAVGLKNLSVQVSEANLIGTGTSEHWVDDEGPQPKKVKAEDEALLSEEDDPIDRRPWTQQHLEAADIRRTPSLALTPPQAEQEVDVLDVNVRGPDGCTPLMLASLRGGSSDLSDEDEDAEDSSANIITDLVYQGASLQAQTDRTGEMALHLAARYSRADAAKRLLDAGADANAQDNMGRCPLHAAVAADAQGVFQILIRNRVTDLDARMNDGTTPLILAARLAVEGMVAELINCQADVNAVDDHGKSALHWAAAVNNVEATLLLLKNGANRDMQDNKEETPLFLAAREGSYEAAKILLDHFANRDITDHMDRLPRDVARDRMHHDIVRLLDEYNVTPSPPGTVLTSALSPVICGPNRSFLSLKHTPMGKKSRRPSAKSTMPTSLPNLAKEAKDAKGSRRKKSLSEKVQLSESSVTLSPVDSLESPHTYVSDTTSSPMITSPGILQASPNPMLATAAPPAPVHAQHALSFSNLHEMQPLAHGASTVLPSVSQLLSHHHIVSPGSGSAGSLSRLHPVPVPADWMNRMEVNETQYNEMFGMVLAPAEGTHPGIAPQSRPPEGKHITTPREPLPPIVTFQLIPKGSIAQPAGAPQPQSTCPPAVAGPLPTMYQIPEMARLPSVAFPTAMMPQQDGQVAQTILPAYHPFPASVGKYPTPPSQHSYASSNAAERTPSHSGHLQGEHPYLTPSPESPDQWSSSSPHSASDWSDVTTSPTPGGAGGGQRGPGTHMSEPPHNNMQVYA
Sequence of Torsin-1A-interacting protein 2 (Homo sapiens) (Q8NFQ8 whole entry, looked up): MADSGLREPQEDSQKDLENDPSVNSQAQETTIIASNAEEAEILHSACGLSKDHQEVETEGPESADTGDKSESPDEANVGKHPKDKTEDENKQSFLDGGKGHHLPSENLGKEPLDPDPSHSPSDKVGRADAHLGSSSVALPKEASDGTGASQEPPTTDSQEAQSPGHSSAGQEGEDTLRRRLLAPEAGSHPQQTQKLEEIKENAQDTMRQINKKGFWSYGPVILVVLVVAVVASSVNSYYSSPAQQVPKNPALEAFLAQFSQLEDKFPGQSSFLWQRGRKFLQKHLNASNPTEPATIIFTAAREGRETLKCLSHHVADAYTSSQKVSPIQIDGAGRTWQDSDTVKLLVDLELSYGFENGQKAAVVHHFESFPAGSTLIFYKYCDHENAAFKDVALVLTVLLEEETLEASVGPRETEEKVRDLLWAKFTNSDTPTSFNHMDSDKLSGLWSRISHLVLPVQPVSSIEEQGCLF
Sequence of Pro-neuregulin-1, membrane-bound isoform (Homo sapiens) (Q02297 whole entry, looked up, the tested form may be a part, canonical isoform): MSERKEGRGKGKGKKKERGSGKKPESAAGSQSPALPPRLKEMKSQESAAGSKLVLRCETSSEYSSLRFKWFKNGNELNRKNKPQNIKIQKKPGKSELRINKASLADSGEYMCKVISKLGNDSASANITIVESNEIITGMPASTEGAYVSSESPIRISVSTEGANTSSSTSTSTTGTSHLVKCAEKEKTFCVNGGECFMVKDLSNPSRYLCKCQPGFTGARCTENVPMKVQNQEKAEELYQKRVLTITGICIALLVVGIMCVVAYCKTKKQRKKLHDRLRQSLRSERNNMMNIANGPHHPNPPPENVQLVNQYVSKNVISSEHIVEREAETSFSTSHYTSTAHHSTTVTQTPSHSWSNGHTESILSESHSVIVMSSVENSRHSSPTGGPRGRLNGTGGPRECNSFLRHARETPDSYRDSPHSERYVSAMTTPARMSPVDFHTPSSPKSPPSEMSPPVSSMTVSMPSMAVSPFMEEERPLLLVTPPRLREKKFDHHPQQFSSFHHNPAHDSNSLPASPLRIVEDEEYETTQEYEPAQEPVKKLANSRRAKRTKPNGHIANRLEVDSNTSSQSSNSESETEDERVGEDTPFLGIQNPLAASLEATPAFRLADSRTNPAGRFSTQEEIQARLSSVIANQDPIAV

Consider `CCOC(=O)[C@@H]1CC2O[C@]23C[C@@H]1C(=O)N1CCC[C@@H]1[C@H]3O[Si](C)(C)C(C)(C)C` (stereo not given in full), for which the composite z-score in [1] is -0.224 and -0.287; in test [2], -0.457 and -0.0006; in test [3], -0.238 and -0.0048; in test [4] it was -0.235 and -0.144; in test [5], -1.08 and -0.312; in test [6], -0.737 and -0.343. Moreover, the composite z-score in test [7] was -1.07 and -0.585; in [9] it was -0.378 and 0.223; in test [10], -0.207 and -0.231; in test [11] it was -1.64 and -0.147; in test [15], -1.04 and 0.179; in [17], -0.357 and -0.0163. In addition, the composite z-score was -0.355 and 0.12 in [18]; -0.868 and -0.199 in test [19]; -0.12 and -0.0314 in test [20]. Besides, the z-score in test [8] is -0.304 (inactive) and 0.333 (inactive); in test [12], -0.418 (inactive) and -1.22 (inactive); in [13] it was -1.05 (inactive) and -0.791 (inactive); in test [14], -0.435 (inactive) and -0.321 (inactive); in [16], -0.458 (inactive) and -0.86 (inactive).

`C=CCN(CCCCC)C(=O)C1N(CCOCCO)C(=O)C2C(C(=O)O)C3C=CC21O3` (stereo not given): the composite z-score is 0.555 and 0.963 in [1]; -0.771 and -0.902 in test [2]; -0.191 and -0.283 in test [3]; -1.87 in [4]; -0.459 and -2.05 in test [5]; 0.17 and -0.496 in test [6]. Besides, the composite z-score was 0.891 and 1.05 in [7]; -0.211 and -0.726 in test [9]; -0.171 and -0.182 in [10]; -1.77 and -0.751 in [11]; 0.0037 and 0.198 in test [15]; -0.0617 and -0.142 in test [17]. Besides, the composite z-score is -1.17 and -2.1 in [18]; -0.574 and -1.05 in test [19]; -0.275 and -0.367 in test [20]. In addition, the z-score was 0.306 (inactive) and 0.0282 (inactive) in test [8]; 0.322 (inactive) and 0.513 (inactive) in test [12]; 0.0056 (inactive) and 0.398 (inactive) in test [13]; 0.912 (inactive) and 1.09 (inactive) in [14]; -0.45 (inactive) and -0.546 (inactive) in [16].

`C[C@@H]1CN2[C@@H](CC[C@@H](C)[C@@H]2c2ccc(Br)cc2)C(=O)O1`: the composite z-score in [1] is -0.267 and -0.0033; in test [2] it was -0.0199 and 0.174; in [3] it was -0.116 and -0.0583; in [4], 0.215 and 0.604; in test [5], 0.275 and 0.18; in test [6], -0.368 and 0.158. Moreover, the composite z-score in test [7] was -0.704 and -0.829; in [9], -0.145 and 0.0701; in test [10], -0.0994 and -0.274; in test [11], -0.477 and -0.0962; in test [15], -0.625 and 0.0053; in test [17], -0.166 and -0.18. Moreover, the composite z-score is 0.0137 and 0.546 in [18]; -0.307 and -0.733 in [19]; -0.111 and -0.154 in [20]. In addition, the z-score in test [8] was -0.735 (inactive) and -1.38 (inactive); in test [12], 0.327 (inactive) and -1.72 (inactive); in test [13], 0.398 (inactive) and -0.794 (inactive); in test [14], 1.74 (inactive) and -0.538 (inactive); in test [16], 0.0454 (inactive) and 0.082 (inactive).

Take `CCCC[C@@H]1CN2[C@H](c3ccc(Br)cc3)[C@@H](C)CC[C@H]2C(=O)O1`: the composite z-score in [1] is -0.419 and -0.254; in [2], -0.309 and 0.41; in test [3], -0.129 and -0.103; in test [4], -0.0574 and -0.132; in test [5], -0.118 and -0.134; in [6] it was 0.0412 and -0.139. Moreover, the composite z-score in [7] was -0.246 and -0.605; in [9] it was -0.0739 and -0.0224; in test [10] it was 0.0264 and -0.0237; in [11], -0.214 and 0.499; in test [15] it was -0.461 and -0.18; in test [17], -0.234 and -0.145. For the same compound, the composite z-score in [18] was 0.16 and 0.31; in [19] it was -0.391 and -0.433; in test [20], -0.174 and -0.137. In addition, the z-score was -1.09 (inactive) and 0.204 (inactive) in test [8]; -0.156 (inactive) and -0.142 (inactive) in [12]; -19.4 (active) and -17.4 (active) in [13]; -0.269 (inactive) and -0.224 (inactive) in [14]; 0.298 (inactive) and 0.24 (inactive) in [16].
